Drawing on PubChem BioAssay (NCI), this text covers growth for eight molecules.

Test systems include NCI-H23 lung; NCI-H226 lung; NCI-H322M lung; HOP-62 NSCLC; NCI-H460 lung; HOP-92 NSCLC; NCI-H522 lung; A549/ATCC NSCLC; 786-0 renal; COLO 205 colon; DU-145 prostate; K-562 leukemia; MALME-3M melanoma; MDA-MB-231 breast; RXF 393 renal; SF-268 CNS; SF-295 CNS; SF-539 CNS; UACC-257 melanoma; M14 melanoma.
Holding throughout (test): NCI-60 one-dose screen, 48 h (100 = growth as untreated, 0 = no growth, -100 = all killed)
What all share (conditions): 10 µM unless noted

Compounds without any hit were thinned out: in the full panel of roughly 83,000, 20% have a hit.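 Assay: single dose, 48 h. Readout: percent growth (0 = no net growth; negative = cell death). Active: <10.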 A number with no mark means an inactive call. Activity calls are given as the source filed them.

Regarding `CS(=O)(=O)c1ccc(-c2cc(-c3nnc(SCC(=O)Nc4ccc(C(=O)/C=C/c5ccc(Cl)cc5)cc4)n3-c3ccccc3)c3ccccc3n2)cc1`, the growth was 97.8% in the test with NCI-H23 lung; 94.6% in the test with NCI-H226 lung; 89.8% with NCI-H322M lung; 95.1% in the test with HOP-62 NSCLC; 99.1% in the test on NCI-H460 lung; 110% in the test with HOP-92 NSCLC. For the same molecule, the growth in the test with NCI-H522 lung is 90%; in the test on A549/ATCC NSCLC, 91.5%; in the test with 786-0 renal, 93%; with COLO 205 colon it was 106%; in the test with DU-145 prostate, 105%; in the test on K-562 leukemia it was 89.9%. Also, the growth was 104% with MALME-3M melanoma; 92.1% in the test with MDA-MB-231 breast; 92.3% in the test on RXF 393 renal; 81.7% in the test with SF-268 CNS; 96% with SF-295 CNS; 87.5% in the test on SF-539 CNS. The growth is 107% in the test with UACC-257 melanoma and 97.5% in the test on M14 melanoma.
For `Cc1ccccc1CNc1ccc(N2CCOCC2)cc1`, the growth in the test on NCI-H23 lung is 99.1%; with NCI-H226 lung it was 107%; in the test on NCI-H322M lung, 98.3%; in the test with HOP-62 NSCLC, 117%; in the test on NCI-H460 lung, 112%; in the test on HOP-92 NSCLC, 115%. Moreover, the growth is 101% in the test on NCI-H522 lung; 103% with A549/ATCC NSCLC; 107% in the test with 786-0 renal; 108% in the test on COLO 205 colon; 102% in the test with DU-145 prostate; 101% in the test with K-562 leukemia. Besides, the growth is 102% in the test with MALME-3M melanoma; 101% in the test with MDA-MB-231 breast; 114% with RXF 393 renal; 93.4% in the test with SF-268 CNS; 99.2% in the test on SF-295 CNS; 111% with SF-539 CNS. The values for the growth with UACC-257 melanoma and in the test on M14 melanoma were 103% and 100%, respectively.
For the molecule `Cc1cc(C)n(Nc2nc3ccccc3[nH]c2=O)c(=O)c1C#N`, the growth in the test with NCI-H23 lung was 89.8%; in the test with NCI-H226 lung, 89%; in the test on NCI-H322M lung, 100%; in the test with HOP-62 NSCLC it was 93%; in the test with NCI-H460 lung, 100%; in the test with HOP-92 NSCLC, 76.2%. Besides, the growth is 93.3% in the test with NCI-H522 lung; 96.9% in the test with A549/ATCC NSCLC; 96.5% in the test with 786-0 renal; 113% in the test on COLO 205 colon; 101% in the test with DU-145 prostate; 94.3% with K-562 leukemia. For the same molecule, the growth with MALME-3M melanoma is 91.7%; with MDA-MB-231 breast, 80.6%; with RXF 393 renal it was 97.9%; in the test on SF-268 CNS, 92.9%; in the test on SF-295 CNS it was 95.6%; in the test with SF-539 CNS, 87.2%. Further, the results for the growth in the test with UACC-257 melanoma and in the test with M14 melanoma were 97.6% and 98.8%, respectively.
In the case of `CC(C)(C)OC(=O)N1CCN(c2ccc(N)cc2)C(=O)C1`, the growth in the test on NCI-H23 lung is 97.7%; with NCI-H226 lung, 100%; in the test on NCI-H322M lung it was 107%; with HOP-62 NSCLC it was 106%; in the test with NCI-H460 lung, 111%; with HOP-92 NSCLC, 127%. Besides, the growth was 107% in the test on NCI-H522 lung; 104% in the test with A549/ATCC NSCLC; 100% in the test on 786-0 renal; 113% with COLO 205 colon; 115% in the test on DU-145 prostate; 99.9% in the test on K-562 leukemia. The growth is 106% in the test with MALME-3M melanoma; 98.8% in the test on MDA-MB-231 breast; 110% in the test with RXF 393 renal; 103% in the test with SF-268 CNS; 98.2% in the test on SF-295 CNS; 107% in the test with SF-539 CNS. Moreover, the results for the growth with UACC-257 melanoma and in the test with M14 melanoma were 107% and 101%, respectively.
With `O=C(/C=C/c1ccc[nH]1)c1ccc(-n2ccc(C(F)(F)F)n2)cc1`, the growth in the test on NCI-H23 lung was 90.1%; in the test on NCI-H226 lung, 91.5%; in the test on NCI-H322M lung, 72.4%; in the test on HOP-62 NSCLC, 104%; in the test on NCI-H460 lung, 99.1%; in the test with HOP-92 NSCLC, 96.3%. For the same molecule, the growth with NCI-H522 lung is -6.16% (active); in the test on A549/ATCC NSCLC it was 50.6%; with 786-0 renal, 45.4%; with COLO 205 colon it was 122%; in the test with DU-145 prostate it was 96.4%; with K-562 leukemia, 68.1%. Further, the growth in the test on MALME-3M melanoma was 86%; with MDA-MB-231 breast, 22.7%; with RXF 393 renal, 50%; with SF-268 CNS, 34.2%; in the test on SF-295 CNS, 70.2%; in the test on SF-539 CNS, 14.3%. The growth in the test on UACC-257 melanoma was 96.7%; in the test with M14 melanoma, 94.5%.
For `NC(=S)N/N=C(/c1ccccc1)c1ccccc1N`, the growth with NCI-H23 lung is 94.9%; with NCI-H226 lung, 82.2%; in the test on NCI-H322M lung, 91.8%; in the test on HOP-62 NSCLC it was 98.5%; in the test with NCI-H460 lung it was 102%; in the test with HOP-92 NSCLC, 102%. Moreover, the growth in the test with NCI-H522 lung is 88.9%; in the test with A549/ATCC NSCLC, 87.3%; with 786-0 renal it was 101%; with COLO 205 colon, 108%; with DU-145 prostate it was 94.2%; with K-562 leukemia, 45.5%. Besides, the growth in the test with MALME-3M melanoma is 93.7%; in the test with MDA-MB-231 breast, 85.8%; with RXF 393 renal it was 105%; with SF-268 CNS it was 92.9%; in the test on SF-295 CNS it was 82.5%; with SF-539 CNS it was 99.6%. For the same molecule, the growth is 54% in the test with UACC-257 melanoma and 88.2% in the test with M14 melanoma.
For the molecule `C=C1C(=O)O[C@H]2[C@H]1CC/C(COC(=O)CCCc1c[nH]c3ccccc13)=C\CC[C@@]1(C)O[C@@H]21`, the growth in the test on NCI-H23 lung was 65.9%; in the test with NCI-H226 lung, 76.7%; with NCI-H322M lung it was 104%; with HOP-62 NSCLC, 89.8%; in the test with NCI-H460 lung, 85.9%; in the test with HOP-92 NSCLC, 44.6%. The growth in the test on NCI-H522 lung was 39.9%; in the test with A549/ATCC NSCLC, 72%; with 786-0 renal it was 14.2%; in the test with COLO 205 colon, 64.8%; in the test on DU-145 prostate it was 49.6%; with K-562 leukemia, -9.04% (active). The growth in the test on MALME-3M melanoma was 86.4%; in the test on MDA-MB-231 breast, 35.4%; with RXF 393 renal, 32.7%; in the test on SF-268 CNS, 60.8%; in the test with SF-295 CNS, 82%; with SF-539 CNS, 41.7%. Besides, the growth with UACC-257 melanoma is 64.1%; in the test with M14 melanoma it was 53.1%.
As to `COc1cccc(CNCCN2C(=O)c3ccc4c5c(ccc(c35)C2=O)C(=O)N(CCNCc2cccc(OC)c2)C4=O)c1`, the growth with NCI-H23 lung is 87.2%; in the test on NCI-H226 lung it was 95.8%; with NCI-H322M lung it was 89.9%; in the test on HOP-62 NSCLC, 105%; with NCI-H460 lung, 46.8%; in the test on HOP-92 NSCLC, 99.9%. Moreover, the growth is 86.9% in the test on NCI-H522 lung; 46.2% in the test on A549/ATCC NSCLC; 81% with 786-0 renal; 53.7% with COLO 205 colon; 113% in the test on DU-145 prostate; 8.7% (active) in the test with K-562 leukemia. In addition, the growth in the test on MALME-3M melanoma was 26.3%; in the test on MDA-MB-231 breast, 78.1%; in the test on RXF 393 renal, 87%; in the test with SF-268 CNS, 74.1%; in the test on SF-295 CNS, 113%; in the test with SF-539 CNS, 97.8%. Moreover, the growth is 79.1% in the test on UACC-257 melanoma and 71.7% in the test with M14 melanoma.
